Shown are actives, neighbours in structure and some others; about 18% of the full set was active somewhere.
RORgamma inh: blocks mouse ROR gamma transcriptional activity | Potency, µM (doses to about 53.6 µM), without a hit: at the highest dose activity change, negative = inhibition, most hits filed as inhibitors | Drosophila S2 Gal4-RORgamma UAS-luciferase reporter, 20 h | actives 5.4% (n = 310,000); also: potency is read from the fitted curve at half-maximal effect; nearly all actives have a fitted effect of over 60% in size
Target sequence (P51450 whole entry, looked up, the tested form may be a part): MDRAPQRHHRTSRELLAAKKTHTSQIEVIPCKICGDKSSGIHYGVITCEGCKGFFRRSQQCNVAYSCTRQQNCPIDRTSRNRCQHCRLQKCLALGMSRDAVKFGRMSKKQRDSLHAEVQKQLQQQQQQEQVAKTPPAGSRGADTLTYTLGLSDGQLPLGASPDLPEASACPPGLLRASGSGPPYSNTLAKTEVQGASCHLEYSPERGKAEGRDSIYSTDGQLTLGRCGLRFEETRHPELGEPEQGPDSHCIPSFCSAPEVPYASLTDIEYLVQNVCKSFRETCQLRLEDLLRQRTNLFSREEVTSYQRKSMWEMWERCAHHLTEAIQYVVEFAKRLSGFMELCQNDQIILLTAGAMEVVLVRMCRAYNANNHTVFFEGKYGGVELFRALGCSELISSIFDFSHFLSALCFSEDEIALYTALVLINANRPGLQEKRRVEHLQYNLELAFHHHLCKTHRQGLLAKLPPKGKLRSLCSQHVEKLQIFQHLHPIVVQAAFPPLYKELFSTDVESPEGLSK
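A Gal4/UAS one-hybrid system in insect cells: metallothionein-promoter Gal4–ROR gamma fusion plus Photinus luciferase reporter. Copper sulfate 700 uM final, 20 hr ambient incubation, luminescent detection after 10 min with reagent.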
Gal4-VP16 FLuc: inhibits Gal4-VP16 luciferase reporter, ROR gamma counter-screen | Drosophila S2 Gal4-VP16 UAS-luciferase, luminescence, 20 h | Potency, µM (series often up to 53.6 µM), for inactives: at the top dose activity, negative = inhibition, actives largely listed as inhibitors | actives 3.5% (n = 310,000) | AID 2546;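 also: Gal4-VP16 expression switched on by copper sulfate through the metallothionein promoter; potency is read from the fitted curve at half-maximal effect; nearly all actives have a fitted effect of over 50% in size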
DT40 TDP1 CPT: growth inhibition of DT40 Tdp1-/-;hTDP1 cells with camptothecin (screen for TDP1 inhibitors); Potency, µM (highest dose often 46.2 µM), without a hit: at the top dose activity change, negative = growth inhibition, most hits filed as inhibitors; AID 686979; actives 12% (n = 420,000); chicken DT40 Tdp1-/-;hTDP1 cells + 20 nM CPT, ATP luminescence, 48 h; also: potency is read from the fitted curve at half-maximal effect; nearly all actives have a fitted effect of over 55% in size
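Chicken DT40 Tdp1-/- cells complemented with human TDP1, 400 cells/well, exposed to compounds plus 20 nM camptothecin for at least 48 h at 37 C; viability read as ATP content by CellTiter-Glo luminescence.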
DT40 TDP1 no CPT: qHTS for Inhibitors of human tyrosyl-DNA phosphodiesterase 1 (TDP1): qHTS in cells in absence of CPT; actives 15% (n = 420,000); DT40 Tdp1-/- hTDP1 cells, no CPT, ATP luminescence, 48 h; Potency, µM (highest dose often 46.2 µM), inactives show at the top dose activity change, negative = growth inhibition, usual class: inhibitors; also: potency is read from the fitted curve at half-maximal effect; nearly all actives have a fitted effect of over 55% in size
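A cellular qHTS used chicken DT40 cells lacking endogenous Tdp1 but carrying stably transfected human TDP1. Compounds were applied without camptothecin, and cell growth kinetics were judged by ATP-dependent luminescence after ≥48 hr.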
IL-1B inflam inh: inhibitors of inflammasome signaling (IL-1 beta secretion) | THP-1 LPS/ATP IL-1B secretion, AlphaLISA, 16 h; stronger effect = lower value | activity change, % at 57.5 µM | actives 4.7% (n = 360,000) | AID 743279; in the data active = activity change below about -50%; inconclusive = mostly about -30% to -49%
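THP-1 cells pretreated 1 hr with compounds (up to 57.5 uM final), then stimulated with LPS (250 ng/mL final) plus ATP (1.25 mM final); secreted IL-1B measured by AlphaLISA after 16 hr, decreased signal indicating inhibition.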
LDHA inh: blocks human lactate dehydrogenase A. purified LDHA, NADH/diaphorase-resazurin fluorescence; stronger effect = lower value. activity change, % (values are at about 110 or 230 µM). P00338. actives 0.15% (n = 480,000). AID 1347041; in the data active = activity change below about -30%; inconclusive = mostly about -25% to -30%;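 also: plate controls were DMSO wells for no effect and wells without enzyme for full effect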
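Remaining NADH was detected by diaphorase (0.133 mg/mL) converting 37 µM resazurin to fluorescent resorufin, read at 0 and 20 minutes. The preceding 5-minute room-temperature reaction used 2 nM LDHA, 0.2 mM sodium pyruvate and 0.06 mM NADH at pH 7.4.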
Active calls of the source: *; ? = inconclusive; nt = not tested or not shown; [ ] = dose if it differs, or a comment. Unless noted, calls follow the shape of the dose curve; as a rule, active = well fitted curve in the direction sought with a large enough effect; inconclusive = small, poorly fitted or top-dose-only effect, or another doubt; inactive = no such curve, though single readings can be large; an effect the other way counts as inactive or inconclusive. Unless noted, % is scaled to controls: 0 for no effect and ±100 for the full control effect.

SMILES	RORgamma inh	Gal4-VP16 FLuc	DT40 TDP1 CPT	DT40 TDP1 no CPT	IL-1B inflam inh	LDHA inh
CN1CCN(c2ccc(NC(=O)N3CCc4ccccc43)cc2)CC1	10µM*	8.9µM*	-1%	11%	-20	1
CCCCCCCCN1C(=O)[C@H](CC(=O)NCc2cccc3ccccc23)C[C@@]2(C(=O)OCC)CCC=C12	nt	nt	?	21µM*	?	1
Cc1oc(-c2ccccc2)nc1Cn1cccc1C1=NC(c2ccccc2)CO1 (stereo unspecified)	-33%	?	?	23µM*	-10	3
CC(C)OCCCNC(=O)c1ccc2c(c1)N(Cc1c(F)cccc1Cl)C(=O)c1ccccc1S2	nt	nt	23µM*	26µM*	nt	-1
Cc1oc(-c2ccc(Cl)cc2)nc1CSCC(=O)NC1CCN(Cc2ccccc2)CC1	22%	-16%	?	?	-61*	-1
O=S(=O)(NC(=S)NC1CCCCC1)c1ccc(Br)cc1	4.5µM*	?	10%	?	14	-9
C=CC[n+]1c(-c2ccccc2)csc1NC(C)(C)C	-13%	-3%	5%	-24%	-19	-7
CC(=O)NC(c1ccc(C)cc1)c1cc([N+](=O)[O-])c2cccnc2c1O (stereo unspecified)	2.8µM*	4µM*	5.8µM*	15µM*	119	21
COc1cccc(-n2cc(C(=O)Nc3cccc(C(F)(F)F)c3)c3ccccc3c2=O)c1	nt	nt	16µM*	?	nt	2
Cc1cc(C)c(NC(=O)CSc2nc3ccccc3c(=O)n2CCCN2CCOCC2)c(C)c1	nt	nt	?	?	?	-11
Cc1ccc(CN(C)CC(=O)N(C)c2c(N)n(Cc3ccccc3)c(=O)[nH]c2=O)cc1	nt	nt	nt	nt	nt	7
Cc1nnc(SC(=O)N2c3ccccc3Sc3ccccc32)s1	-33%[0.365 µM]	nt	13µM*	10µM*	-101*	-1
COc1cc(OC)cc(C(=O)Nn2cc(C(=O)Nc3ccc(F)cc3F)c3ccccc3c2=O)c1	-28%	14%	13µM*	?	-21	-9
Cc1ccsc1C(=O)OCC(=O)Nc1ccc(Cl)c(C(F)(F)F)c1	nt	nt	nt	nt	nt	9
CCOc1cccc(N2C(=O)CC(N(CCc3ccc(OC)c(OC)c3)C(=O)CC)C2=O)c1 (stereo unspecified)	-23%[0.365 µM]	11%	-4%	-19%	-6	0
CCCCCCCCc1cnc(-c2ccc(OC(F)(F)F)cc2)nc1	nt	nt	nt	nt	nt	0
CC(=O)N1N=C(c2c(-c3ccccc3)c3cc(Cl)ccc3n(C)c2=O)CC1c1ccco1 (stereo unspecified)	nt	nt	nt	nt	nt	4
CCOc1cccc(/C=N/NC(=S)Nc2cc(S(=O)(=O)N3CCOCC3)ccc2N2CCOCC2)c1O	?	10µM*	5.8µM*	5.8µM*	-15	-3
CCOc1cc2c(cc1NC(=O)c1ccc(C)c(OC)c1)OC(C)C2 (stereo unspecified)	nt	nt	nt	nt	nt	1
Cc1ccc(-c2n[nH]c(=S)n2C)cc1Cl	0.56µM*	3.5µM*	-13%	?	-17	-8
CC(=O)c1c(C(C)=O)c(C)n(-c2nc(-c3cccs3)c(C)s2)c1C	1%	1%	?	?	32	-4
Cc1ccccc1NC(=O)c1ccc(CNS(=O)(=O)c2ccc3c(c2)C(C)(C)C(=O)N3C)cc1	nt	nt	?	?	nt	1
CCCCCC(=O)N/N=C/c1ccc([N+](=O)[O-])o1	-18%	-27%	11µM*	?	21	20
Cc1oc(-c2ccccc2)nc1CC(=O)NCCC(=O)N1CCCC1	nt	nt	nt	nt	nt	0
Cc1ccc(S(=O)(=O)N2CCN(c3nc(-c4ccc(CN5CCNCC5)s4)nc4ccccc34)CC2)cc1	nt	nt	?	22µM*	nt	-2
SMILES	RORgamma inh	Gal4-VP16 FLuc	DT40 TDP1 CPT	DT40 TDP1 no CPT	IL-1B inflam inh	LDHA inh
O=C(COc1ncnc2ccc(Br)cc12)Nc1ccc(N2CCOCC2)cc1	-27%	-2%	-12%	0%	29	3
CCOc1ccc(C2CCCN2S(=O)(=O)Cc2ccc(F)cc2)cc1 (stereo unspecified)	nt	nt	nt	nt	nt	9
COc1cc(OC)cc(C(=O)Nn2cc(C(=O)N3CCN(C)CC3)c3ccccc3c2=O)c1	6%	-3%	-5%	-5%	7	-8
CCc1nc(SCC(=O)N2CCOCC2)c2c(=O)n(C)c(=O)n(C)c2n1	0%	-3%	0%	1%	4	-4
CN(CC(=O)N1CCN(c2oc(-c3ccco3)nc2C#N)CC1)Cc1ccc(C(F)(F)F)cc1	nt	nt	nt	nt	nt	-5
Cn1c(=O)c2c(ncn2CCC(=O)Nc2ccccc2C(=O)c2ccccc2)n(C)c1=O	nt	nt	nt	nt	nt	-9
CCN1C(=O)CC(SC2CC(=O)N(CC)C2=O)C1=O (stereo unspecified)	nt	nt	3.7µM*	8.2µM*	-2	-11
COc1ccc(Cl)cc1NC(=O)c1nc(S(C)(=O)=O)ncc1N(Cc1ccc(C)cc1)Cc1ccco1	nt	nt	8.2µM*	9.2µM*	nt	-21
CN(CCCNC(=O)c1cccn2c(=O)c3ccccc3nc12)Cc1ccccc1	-31%	-5%	22µM*	?	?	0
COc1cc(OC)c(NC2=CC(=O)C(=O)c3ccccc32)cc1Cl	?	?	12µM*	18µM*	?	13
CCOc1ccc2cc(-c3csc(Nc4ccc(C)cc4)n3)c(=O)oc2c1	nt	nt	nt	nt	nt	-14
Cc1cc(C)cc(NC(=O)C(c2ccccc2)N2CCCC2)c1 (stereo unspecified)	7%	-5%	3.7µM*	2.9µM*	?	-7
O=c1c2cc(Br)ccc2nc2n1CCCCC2	25%	-1%	-12%	-3%	11	-6
Oc1cccc(C=Nc2cccc3ccccc23)c1	nt	nt	nt	nt	nt	33
CCC(=O)NC(NC(=S)Nc1cccc2cccnc12)C(Cl)(Cl)Cl (stereo unspecified)	-9%[10 µM]	5%	18µM*	15µM*	5	3
CC1=Nc2cc(C(=O)NCCN3CCOCC3)ccc2Sc2c(C)ccc(C)c21	42%	-8%	16µM*	13µM*	3	1
CCCCNC(=S)NC(=O)c1ccccc1Br	7.9µM*	11µM*	-18%	-22%	17	-7
CCCCN(CC)CCNC(=O)CCn1cnc2onc(-c3ccc(F)cc3)c2c1=O	nt	nt	26µM*	23µM*	nt	-5
CC(=O)N1c2ccc(S(=O)(=O)N3CCC(C(=O)Nc4cccc(C(F)(F)F)c4)CC3)cc2CC1C (stereo unspecified)	-36%	?	16µM*	?	-5	-2
COCCOc1ccc(S(=O)(=O)N(C)C(C)(C)C(=O)OC)cc1	nt	nt	nt	nt	nt	-5
CN(C)c1cccc(C(=O)OCc2cc(=O)oc3cc(O)ccc23)c1	8.9µM*	?	?	?	32	2
O=C(Nc1ccncc1)c1cccc(S(=O)(=O)N2CCN(c3ccc(F)cc3)CC2)c1	nt	nt	21µM*	21µM*	?	3
CCNC(=O)c1c2c(nc3ccccc13)C(=O)N(C1CCCCC1)C2	nt	nt	-19%	-19%	nt	4

High-throughput results: PubChem BioAssay, National Center for Advancing Translational Sciences (NCATS)
